Bioassay records as filed in PubChem.
Luc counter – blocks Kinase-Glo luciferase, a counter-screen artifact; Q27757; Potency, µM (series often up to 38.3 µM), usual class: inhibitors; AID 1379; Kinase-Glo luciferase, ATP luminescence, 8 min; 200,000 compounds, 0.28% hits; further: nearly all actives have a fitted effect of over 60% in size
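Light output from Kinase-Glo luciferase with luciferin and 10 uM ATP in 50 mM imidazole pH 7.2, KCl, MgCl2, Tween 20, BSA; compound pin-delivered, 8-min ambient incubation, then luminescence read.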
NPC1 prom act – activators of NPC1 promoter; Huh7 NPC1 promoter luciferase reporter, 24 h; Potency, µM (series often up to 9.22 µM), hits mostly activators; 320,000 compounds, 2.4% hits; further: nearly all actives have a fitted effect of over 60% in size
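NPC1 promoter–luciferase Huh7 cells; 24 h compound; luminescence.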
Rab9 promoter act – Rab9 promoter activation; Huh7 Rab9 promoter-luciferase reporter, luminescence, 24 h; Potency, µM (doses to about 9.22 µM), usual class: activators; 320,000 compounds, 2.8% hits; further: nearly all actives have a fitted effect of over 60% in size
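Quantitative HTS format; Huh7 Rab9-luciferase reporter cells (1500/well) receive compound 2 h post-plating, incubate 24 h at 37 °C, then get luciferase reagent for 10 min before luminescence reading.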
SMN2 splice up – increases expression of the SMN2 splice variant. HEK293 SMN2-luciferase splicing reporter, luminescence, 30-36 h. Potency, µM (top dose mostly 46.1 µM), usual class: activators. 210,000 compounds, 2.8% hits; further: nearly all actives have a fitted effect of over 55% in size
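qHTS luciferase splicing reporter: luminescence rises when SMN2 exon 7 is included in transfected HEK293 cells. Compound exposure lasted 30-36 h at 37C, with 4.5 mM final sodium butyrate as control, followed by a ONE-Glo read.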
ELG1 genotox – induces genotoxicity in HEK293T cells with luciferase-tagged ELG1. AID 504466. HEK293T ELG1-luciferase reporter, luminescence, 16 h. Potency, µM (doses to about 46 µM), usual class: activators. 330,000 compounds, 1.3% hits; further: nearly all actives have a fitted effect of over 60% in size
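Genotoxicity was scored as increased ELG1-luciferase reporter signal, measured by ONE-Glo luminescence (30 min, room temperature). Compound or vehicle exposure of the HEK293T reporter cells lasted 16 hr at 37°C.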
FLuc modulator – inhibits or activates purified firefly luciferase, miR-21 counter-screen. P08659. purified FLuc, Km substrates, luminescence inhibition. Potency, µM (titrated, usually from 57.5 µM), hits mostly inhibitors. 360,000 compounds, 6.9% hits. AID 588342; further: nearly all actives have a fitted effect of over 55% in size
Target sequence (P08659 whole entry, looked up): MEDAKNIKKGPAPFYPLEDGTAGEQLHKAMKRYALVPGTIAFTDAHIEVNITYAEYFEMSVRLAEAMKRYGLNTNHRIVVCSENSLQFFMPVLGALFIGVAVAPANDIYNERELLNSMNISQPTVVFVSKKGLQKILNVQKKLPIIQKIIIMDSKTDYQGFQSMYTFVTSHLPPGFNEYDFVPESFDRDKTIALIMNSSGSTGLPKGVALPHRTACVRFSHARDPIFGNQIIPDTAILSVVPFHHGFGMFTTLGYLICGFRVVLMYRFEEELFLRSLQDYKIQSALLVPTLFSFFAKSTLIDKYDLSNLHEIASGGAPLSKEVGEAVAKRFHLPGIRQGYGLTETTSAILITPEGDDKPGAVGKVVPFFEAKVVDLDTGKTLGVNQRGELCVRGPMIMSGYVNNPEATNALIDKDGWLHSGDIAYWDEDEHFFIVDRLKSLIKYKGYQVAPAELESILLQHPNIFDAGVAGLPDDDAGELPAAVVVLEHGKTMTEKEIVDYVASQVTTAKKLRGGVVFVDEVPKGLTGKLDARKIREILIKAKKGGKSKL
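Biochemical qHTS of compounds, final roughly 60 µM downward over six points, against 10 nM purified firefly luciferase using Km concentrations of substrates (10 uM D-luciferin, 10 uM ATP) in Tris acetate pH 7.5 buffer; luminescence output.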
Numbers stand for hits; – = inactive; ? = inconclusive; · = no result given; [ ] = dose if it differs, or a comment. Shown are actives, neighbours in structure and some others; about 7.4% of the full set was active somewhere. The call rests on the fitted dose curve; in most records, active means well fitted curve in the direction sought with a large enough effect; inconclusive means small, poorly fitted or top-dose-only effect, or another doubt; inactive means no such curve, though single readings can be large; an effect the other way counts as inactive or inconclusive.

SMILES	Luc counter	NPC1 prom act	Rab9 promoter act	SMN2 splice up	ELG1 genotox	FLuc modulator
CCCCOC(=O)Oc1ccc2c(=O)c(Oc3cccc(C)c3)coc2c1	–	–	–	12.6µM	–	–
CCOc1ccc(C(=O)c2cn(CC(=O)Nc3cc(OC)cc(OC)c3)c3ccc(F)cc3c2=O)cc1	·	·	·	–	·	–
CCOC(=O)Cn1nnc(-c2ccc(SC)cc2)n1	–	–	–	–	–	12µM
O=C(c1ccc2c3n(nc2c1)-c1ccc(Cl)cc1CO3)N1CCCCC1	·	2.2µM	1.8µM	·	?	5.4µM
CCCCOc1cccc(C2c3c(-c4cc(C)ccc4O)n[nH]c3C(=O)N2CCOC)c1 (configuration not stated)	·	·	·	–	·	–
CN(C)S(=O)(=O)c1ccc(C(=O)Nc2cccc(C(=O)O)c2)cc1	–	·	·	–	·	21µM
COc1ccc(NC(=O)Cn2c(=O)n(Cc3ccco3)c(=O)c3oc4ccccc4c32)cc1Cl	·	·	·	·	·	–
CN(C(=O)c1ccco1)c1nc2c(s1)CCCC2	–	0.71µM	0.89µM	14µM	?	2.4µM
COc1ccc(N2CCN(C(=O)COc3ccccc3C#N)CC2)cc1	·	·	·	–	·	–
Cc1ccn2cc(-c3ccc(C)c(NS(=O)(=O)c4ccc(Cl)cc4)c3)nc2c1	·	·	·	–	·	10.7µM
COC(=O)c1ccc(NC(=O)CC2C(=O)N(c3ccccc3)C(=O)N2C2CCCC2)cc1 (configuration not stated)	·	·	·	·	·	–
CSc1ccc(CNC(=O)c2ccc(NC(=O)c3nsc4ccccc34)cc2)cc1	·	·	·	·	·	6µM
O=C(/C=C/c1cccs1)Nc1nc(-c2ccccc2)cs1	–	–	–	–	–	6.7µM
Cc1ccc(-n2ncc(Cl)c2C(=O)NC2CC2)cc1	·	3.2µM	1.8µM	·	?	11µM
c1ccc(-c2noc(-c3cccnc3)n2)nc1	?	2.82µM	2µM	11.2µM	5.17µM	13.5µM
COc1ccccc1CNC(=O)CN1C(=O)COc2ccc(S(=O)(=O)N3CCC(C)CC3)cc21	·	·	·	–	·	–
CCOC(=O)C1CCN(c2ncnc3c(C)csc23)CC1	·	–	?	·	?	10.7µM
C/C(=N\NC(=O)c1c(Br)cnn1C)c1ccc(NC(=O)c2ccc(F)cc2)cc1	–	–	–	?	16µM	–
O=C(NNc1nc(-c2ccc(Br)cc2)cs1)c1ccco1	–	–	?	–	?	8.5µM
Cc1ccc(C(=O)Nc2nc3ccccc3c(=O)s2)cc1	–	?	1.3µM	?	?	0.76µM
O=C(CCl)Nc1cccc(Oc2cnccn2)c1	·	–	–	·	–	–
O=c1cc(-c2ccc3c(c2)OCO3)oc2ccccc12	–	3.16µM	3.55µM	12.6µM	9.2µM	?
CCOC(=O)CN(Cc1ccccc1)C(C(=O)NC1CCCCC1)c1ccc(C)cc1 (configuration not stated)	·	·	·	–	·	–
O=C(Nc1ccc(Br)cc1)c1cnc[nH]1	·	?	3.5µM	·	?	24µM
CCc1cccc(C)c1NC(=O)CCCn1c(C)c2cnn(-c3ccccc3)c(=O)c2c1C	·	·	·	–	·	–
SMILES	Luc counter	NPC1 prom act	Rab9 promoter act	SMN2 splice up	ELG1 genotox	FLuc modulator
O=c1[nH]c2ccc(NCc3ccc(F)cc3)cc2[nH]1	·	–	–	·	–	17µM
Cc1ccc(S(=O)(=O)N(CC(=O)O)Cc2cccc(C)c2)cc1	–	·	·	·	·	·
CCOc1ccc2nc(N3CCCC(C(=O)Nc4ccc(CC)cc4)C3)sc2c1 (configuration not stated)	·	·	·	–	·	?
CCN(CC)CCn1c(-c2ccccc2)nc2c(NCCOC)nc(C)nc21	–	·	·	–	·	·
CC(C)(C)C(=O)Cn1c(=O)n(CCCCCC(=O)NCc2ccc3c(c2)OCO3)c(=O)c2sccc21	·	·	·	–	·	–
COC(=O)[C@@H](NC(=O)O[C@@H]1C(=O)c2ccc(OC)cc2O[C@H]1c1ccc2c(c1)OCO2)C(C)C	–	·	·	–	·	·
Cc1ccc(CCNC(=O)Cn2c(-c3cccs3)cc3ccccc32)cc1	·	·	·	·	·	–
CCOc1ccc(NC(=O)Cn2cc(C(=O)c3ccc(F)cc3)c(=O)c3cc4c(cc32)OCO4)cc1	·	·	·	–	·	–
O=C(c1cc(-c2ccc3c(c2)OCO3)on1)N1CCCCC1	·	0.316µM	0.501µM	·	0.116µM	0.849µM
CCc1ccc(-c2nc3cc(NC(=O)c4ccc(C)c(C)c4)ccc3o2)cc1	·	·	·	–	·	–
O=C(Nn1cnnc1)c1cc(-c2cccc(Br)c2)nc2ccccc12	·	–	–	·	?	0.85µM
S=C(NCc1ccccn1)Nc1ccccc1Cl	–	–	?	?	–	–
CCOC(=O)c1c(C)[nH]c(CCC(=O)NCc2cccc(OC)c2)c1C	·	·	·	·	·	–
COCCNC(=O)C1(CC(C)C)C=CCN1C(C)=O (configuration not stated)	–	·	·	–	·	·
CCCc1cc(=O)oc2cc(OCC(=O)Nc3ccccn3)ccc12	·	3.5µM	?	·	21µM	15µM
Cc1ccc(C(=O)O/N=C(\N)c2ccccc2)c(Cl)c1	·	2.24µM	0.794µM	·	?	0.0849µM
COc1ccccc1C(=O)NCC(=O)N/N=C/c1ccncc1	–	–	–	–	–	–
COc1ccc(NC(=O)CSc2nnc(NC(=O)Nc3ccc(OC)cc3)s2)cc1	·	·	·	·	·	0.38µM
COc1cccc(C(=O)Nc2ccncc2)c1OC	·	–	–	·	–	–
COc1ccc(Nc2ncnc3sccc23)cc1	·	?	?	·	–	23.9µM
Cc1cc(NO)nc(-c2ccc(Br)cc2)n1	–	?	4.5µM	16µM	?	24µM
CCOC(=O)CC1COCCN1C(=O)c1ccc2oc(Cc3ccccc3)nc2c1 (configuration not stated)	·	?	3.2µM	·	?	12µM
CO[C@@H](CCOCc1ccccc1)C[C@H]1O[C@H](C(=O)OC(C)C)C=C[C@@H]1C	–	·	·	–	·	·
COCc1cc(C)n(CC(=O)Nc2ccc(NC(C)=O)cc2)c(=O)c1C#N	·	·	·	–	·	–
COc1ccc(-c2nc(Cn3c(SCc4ccc(C)cc4)nc4cccnc43)c(C)o2)cc1OC	·	·	·	·	·	6µM
Cc1ccc(-c2nnc(N(C)C(=O)c3cccnc3)s2)cn1	–	–	–	–	–	–
O=C(NCc1cccs1)c1cc2c(s1)CCCC2	–	?	?	11µM	21µM	12µM
CCc1nnc(NC(=O)c2ccc(OC)cc2)s1	–	0.71µM	0.32µM	3.2µM	–	4.8µM
CN(C)c1ccc(/C=N/n2ncc3ccccc32)cc1	–	–	?	8.9µM	?	11µM
Cc1cc(C)n2nc(-c3ccc(F)cc3)nc2n1	–	3.98µM	?	?	?	16.9µM
